Results reported in PubChem BioAssay AID1159580 (chemical genetic matrix, 2015).
About 2,000 (36%) of roughly 5,500 compounds were called active. Roughly 18% stayed inconclusive and do not appear here. No stated cut-off is given here; in the data, active means normalized growth mostly below about 0.91 (no sharp cut-off); inconclusive means no clear call, values can overlap the other calls; inactive means mostly above about 0.92. Some of the results follow.

Assay: chemical genetic growth profiling, strain panel (AID 1159580);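 further: tested at 20 µM; growth read once vehicle control cultures reached saturation at 30 °C; 1 = growth at the plate median or of vehicle wells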
Details: S. cerevisiae deletion strains, growth OD

Measured: normalized growth

COc1ccccc1/C=C\C(=O)O
inactive: locus YAL013W, strain DEP1, stronger effect = lower value 1.02 | locus YAL021C, strain ccr4, stronger effect = lower value 1.01 | locus YAL026C, strain drs2, stronger effect = lower value 1.01 | locus YAL030W, strain snc1, stronger effect = lower value 0.988 | locus YBL061C, strain skt5, stronger effect = lower value 1 | locus YBR009C, strain hhf1, stronger effect = lower value 1 | locus YBR021W, strain FUR4, stronger effect = lower value 1.02 | locus YBR023C, strain chs3, stronger effect = lower value 1.01 | locus YBR171W, strain sec66, stronger effect = lower value 0.996 | locus YBR229C, strain ROT2, stronger effect = lower value 1.02 | locus YBR231C, strain swc5, stronger effect = lower value 1.02 | locus YBR279W, strain paf1, stronger effect = lower value 1 | locus YCL011C, strain gbp2, stronger effect = lower value 0.99 | locus YCL016C, strain dcc1, stronger effect = lower value 1.01 | locus YCL029C, strain bik1, stronger effect = lower value 1.02 | locus YCL061C, strain MRC1, stronger effect = lower value 0.993 | locus YCL069W, strain vba3, stronger effect = lower value 0.996 | locus YCR088W, strain abp1, stronger effect = lower value 0.996 | locus YDL005C, strain med2, stronger effect = lower value 1 | locus YDL035C, strain GPR1, stronger effect = lower value 1.08 | locus YDL040C, strain nat1, stronger effect = lower value 0.994 | locus YDL074C, strain BRE1, stronger effect = lower value 1.19 | locus YDL101C, strain DUN1, stronger effect = lower value 1.01 | locus YDL185W, strain tfp1, stronger effect = lower value 0.971 | locus YDL192W, strain arf1, stronger effect = lower value 1.04 | locus YDR001C, strain nth1, stronger effect = lower value 0.991 | locus YDR069C, strain doa4, stronger effect = lower value 1.03 | locus YDR101C, strain arx1, stronger effect = lower value 1.01 | locus YDR137W, strain rgp1, stronger effect = lower value 0.955 | locus YDR159W, strain sac3, stronger effect = lower value 1.03 | locus YDR162C, strain NBP2, stronger effect = lower value 1.05 | locus YDR195W, strain ref2 1.07 | locus YDR297W, strain sur2, stronger effect = lower value 0.994 | locus YDR318W, strain mcm21, stronger effect = lower value 1.04 | locus YDR334W, strain swr1, stronger effect = lower value 1.01 | locus YDR335W, strain msn5, stronger effect = lower value 1 | locus YDR388W, stronger effect = lower value 1 | locus YDR392W, strain spt3, stronger effect = lower value 0.793 | locus YDR502C, strain sam2, stronger effect = lower value 1.03 | locus YEL003W, strain gim4, stronger effect = lower value 0.996 | locus YEL037C, strain rad23, stronger effect = lower value 1 | locus YEL061C, strain CIN8 (second series), stronger effect = lower value 0.992 | locus YER015W, strain faa2, stronger effect = lower value 1.01 | locus YER016W, strain bim1, stronger effect = lower value 1.01 | locus YER110C, stronger effect = lower value 1.03 | locus YER111C, strain swi4, stronger effect = lower value 0.993 | locus YER155C, strain BEM2 (second series), stronger effect = lower value 0.949 | locus YER155C, strain BEM2, stronger effect = lower value 1.01 | locus YER167W, strain BCK2, stronger effect = lower value 1.01 | locus YFR010W, strain ubp6, stronger effect = lower value 1.02 | locus YGL078C, strain dbp3, stronger effect = lower value 1.02 | locus YGL086W, strain mad1, stronger effect = lower value 1.01 | locus YGL167C, strain pmr1, stronger effect = lower value 0.991 | locus YGL173C, strain kem1, stronger effect = lower value 0.998 | locus YGL227W, strain vid30, stronger effect = lower value 1 | locus YGL240W, strain doc1, stronger effect = lower value 0.981 | locus YGL248W, strain PDE1, stronger effect = lower value 1.08 | locus YGL253W, strain hxk2, stronger effect = lower value 1.01 | locus YGR078C, strain PAC10, stronger effect = lower value 1.06 | locus YGR135W, strain pre9, stronger effect = lower value 1.04 | locus YGR252W, strain gcn5, stronger effect = lower value 1.15 | locus YHR013C, strain ard1, stronger effect = lower value 0.927 | locus YHR027C, strain rpn1, stronger effect = lower value 1 | locus YHR030C, strain SLT2, stronger effect = lower value 1.01 | locus YHR079C, strain IRE1 (second series), stronger effect = lower value 1.03 | locus YHR094C, strain hxt1, stronger effect = lower value 0.998 | locus YHR129C, strain ARP1, stronger effect = lower value 1.03 | locus YHR142W, strain chs7, stronger effect = lower value 0.971 | locus YHR200W, strain rpn10, stronger effect = lower value 1.01 | locus YIL066C, strain RNR3, stronger effect = lower value 1.03 | locus YIL073C, strain SPO22, stronger effect = lower value 1.23 | locus YIL125W, strain kgd1, stronger effect = lower value 1.01 | locus YIR030C, strain dcg1, stronger effect = lower value 1.02 | locus YJL092W, strain hpr5, stronger effect = lower value 1 | locus YJL095W, strain BCK1 (second series), stronger effect = lower value 1.02 | locus YJL095W, strain BCK1, stronger effect = lower value 1.07 | locus YJL115W, strain asf1, stronger effect = lower value 1.02 | locus YJL129C, strain trk1, stronger effect = lower value 0.989 | locus YJL134W, strain LCB3, stronger effect = lower value 1.01 | locus YJL154C, strain vps35, stronger effect = lower value 1.01 | locus YJL164C, strain tpk1, stronger effect = lower value 0.992 | locus YJL166W, strain qcr8, stronger effect = lower value 0.98 | locus YJL168C, strain set2, stronger effect = lower value 1.04 | locus YJL187C, strain SWE1 (second series), stronger effect = lower value 1.04 | locus YJL187C, strain SWE1, stronger effect = lower value 0.991 | locus YJR043C, strain POL32, stronger effect = lower value 1.05 | locus YJR075W, strain HOC1, stronger effect = lower value 1.02 | locus YKL009W, strain mrt4, stronger effect = lower value 1.03 | locus YKL068W, stronger effect = lower value 1.01 | locus YKL085W, strain MDH1 (second series), stronger effect = lower value 0.99 | locus YKL085W, strain MDH1, stronger effect = lower value 0.99 | locus YKL160W, strain elf1, stronger effect = lower value 0.986 | locus YKR001C, strain vps1, stronger effect = lower value 1.07 | locus YKR026C, strain gcn3, stronger effect = lower value 1 | locus YKR091W, strain srl3, stronger effect = lower value 0.995 | locus YLL001W, strain dnm1, stronger effect = lower value 0.993 | locus YLL026W, stronger effect = lower value 1 | locus YLL041C, strain sdh2, stronger effect = lower value 0.999 | locus YLR027C, strain aat2, stronger effect = lower value 1.01 | locus YLR039C, strain RIC1, stronger effect = lower value 1.22 | locus YLR058C, strain SHM2, stronger effect = lower value 1.04 | locus YLR102C, strain apc9, stronger effect = lower value 1.01 | locus YLR221C, strain rsa3, stronger effect = lower value 0.988 | locus YLR258W, strain gsy2, stronger effect = lower value 0.987 | locus YLR262C, strain YPT6 (second series), stronger effect = lower value 0.932 | locus YLR268W, strain sec22, stronger effect = lower value 1.05 | locus YLR320W, strain mms22, stronger effect = lower value 0.942 | locus YLR330W, strain CHS5, stronger effect = lower value 1.03 | locus YLR342W, strain FKS1 (second series), stronger effect = lower value 1.05 | locus YLR342W, strain FKS1, stronger effect = lower value 0.996 | locus YLR357W, strain rsc2, stronger effect = lower value 1.02 | locus YLR370C, strain arc18, stronger effect = lower value 1 | locus YLR371W, strain rom2, stronger effect = lower value 1.02 | locus YLR384C, strain iki3, stronger effect = lower value 1.03 | locus YLR418C, strain cdc73, stronger effect = lower value 1.15 | locus YML016C, strain PPZ1, stronger effect = lower value 1.01 | locus YML032C, strain rad52, stronger effect = lower value 1.03 | locus YML120C, strain ndi1, stronger effect = lower value 0.994 | locus YML124C, strain tub3, stronger effect = lower value 1.02 | locus YMR058W, strain fet3, stronger effect = lower value 0.999 | locus YMR078C, strain ctf18, stronger effect = lower value 1.02 | locus YMR125W, strain sto1, stronger effect = lower value 1 | locus YMR129W, stronger effect = lower value 0.993 | locus YMR205C, strain PFK2, stronger effect = lower value 0.928 | locus YMR223W, strain ubp8, stronger effect = lower value 1.03 | locus YMR231W, strain pep5, stronger effect = lower value 1.01 | locus YMR307W, strain GAS1, stronger effect = lower value 1.25 | locus YNL067W, strain RPL9B, stronger effect = lower value 1.01 | locus YNL071W, strain lat1, stronger effect = lower value 0.966 | locus YNL153C, strain GIM3, stronger effect = lower value 1.06 | locus YNL209W, strain ssb2, stronger effect = lower value 1.01 | locus YNL233W, strain BNI4, stronger effect = lower value 1.08 | locus YNL248C, strain rpa49, stronger effect = lower value 1 | locus YNL250W, strain rad50, stronger effect = lower value 1.02 | locus YNL271C, strain bni1, stronger effect = lower value 1.01 | locus YNL298W, strain CLA4, stronger effect = lower value 1.03 | locus YNL307C, strain MCK1, stronger effect = lower value 1.02 | locus YNL322C, strain KRE1 (second series), stronger effect = lower value 0.999 | locus YNR049C, strain mso1, stronger effect = lower value 1 | locus YNR052C, strain pop2, stronger effect = lower value 1.03 | locus YOL006C, strain TOP1, stronger effect = lower value 1.32 | locus YOL012C, strain htz1 1.02 | locus YOL147C, strain pex11, stronger effect = lower value 1.02 | locus YOR001W, strain rrp6, stronger effect = lower value 0.979 | locus YOR061W, strain CKA2, stronger effect = lower value 1.02 | locus YOR069W, strain VPS5, stronger effect = lower value 1.02 | locus YOR070C, strain gyp1, stronger effect = lower value 1 | locus YOR080W, strain dia2, stronger effect = lower value 1.01 | locus YOR083W, strain WHI5, stronger effect = lower value 0.994 | locus YOR106W, strain vam3, stronger effect = lower value 0.995 | locus YOR136W, strain idh2, stronger effect = lower value 1.02 | locus YOR144C, strain elg1, stronger effect = lower value 1.02 | locus YOR184W, strain ser1, stronger effect = lower value 1.05 | locus YOR265W, strain rbl2, stronger effect = lower value 0.994 | locus YOR270C, strain vph1, stronger effect = lower value 0.843 | locus YOR290C, strain snf2, stronger effect = lower value 0.952 | locus YOR316C, strain cot1, stronger effect = lower value 1.01 | locus YPL051W, strain arl3, stronger effect = lower value 0.992 | locus YPL078C, strain atp4, stronger effect = lower value 0.987 | locus YPL106C, strain sse1, stronger effect = lower value 0.987 | locus YPL240C, strain hsp82, stronger effect = lower value 1 | locus YPR119W, strain clb2, stronger effect = lower value 1.02 | locus YPR141C, strain kar3, stronger effect = lower value 0.999 | locus YPR163C, strain tif3, stronger effect = lower value 1.02 | locus YPR167C, strain met16, stronger effect = lower value 1.03 | strain wtn01, stronger effect = lower value 1.03
